About 83,000 compounds went through this panel and 20% of them were active in at least one assay; those are over-represented in the sample as a whole.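 Treatment: one concentration, 48 hours, 96-well format. Scoring: percent growth, with anything below 10 considered active.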 A number with no mark means an inactive call. Calls of active or inactive are those of the source.
Assays:
Assay in all cases: NCI-60 one-dose screen, 48 h (100 = growth as untreated, 0 = no growth, -100 = all killed)
Conditions in all cases: 10 µM unless noted
[1] = tested on: HCT-15 colon
[2] = tested on: HT29 colon
[3] = tested on: SNB-75 CNS
[4] = tested on: SNB-19 CNS
[5] = tested on: U251 CNS
[6] = tested on: PC-3 prostate
[7] = tested on: SK-MEL-5 melanoma
[8] = tested on: UACC-62 melanoma
[9] = tested on: LOX IMVI melanoma
[10] = tested on: SK-MEL-28 melanoma
[11] = tested on: SK-MEL-2 melanoma
[12] = tested on: EKVX NSCLC
[13] = tested on: SN12C renal
[14] = tested on: UO-31 renal
[15] = tested on: TK-10 renal
[16] = tested on: ACHN renal
[17] = tested on: CAKI-1 renal
[18] = tested on: A498 renal
[19] = tested on: CCRF-CEM leukemia
[20] = tested on: MOLT-4 leukemia

SMILES | growth [1] | growth [2] | growth [3] | growth [4] | growth [5] | growth [6] | growth [7] | growth [8] | growth [9] | growth [10] | growth [11] | growth [12] | growth [13] | growth [14] | growth [15] | growth [16] | growth [17] | growth [18] | growth [19] | growth [20]
COc1cc(CNC(=O)CCCC/C=C/C(C)C)ccc1OCc1cn(-c2cccc([N+](=O)[O-])c2)nn1 | 77.9% | 88.9% | 92% | 68.2% | 85.3% | 82.2% | 93.2% | 70.1% | 92.9% | 106% | 88.4% | 95.1% | 89.5% | 74.7% | 105% | 81.7% | 79% | 78.9% | 90.2% | 86.6%
CN1/C(=C/C=C/c2n(Cc3ccc4ccccc4c3)c(Cl)c(Cl)[n+]2Cc2ccc3ccccc3c2)Oc2ccccc21 | -72.9% (active) | -79.7% (active) | -63.6% (active) | -96.3% (active) | -97.3% (active) | -78.4% (active) | -99.4% (active) | -94.4% (active) | -93.8% (active) | -89.5% (active) | -87.9% (active) | -91.7% (active) | -92.9% (active) | -93.1% (active) | -90.5% (active) | -96.6% (active) | -94.1% (active) | -77.9% (active) | -52.7% (active) | 91.1%
CN1C(=O)N(C)C2C1NN=c1s/c(=C\c3ccc(F)cc3)c(=O)n12 (configuration not stated) | 27.3% | 2.74% (active) | -7.45% (active) | 34.8% | 26.8% | 34.8% | 31.7% | 26.7% | 36.1% | 59.4% | 48.6% | 63.8% | 36.3% | 39.8% | 65.1% | 39.2% | 29.1% | 9.72% (active) |  | 23.2%
CC(C)c1nc(N(C)S(C)(=O)=O)nc(-c2ccc(F)cc2)c1/C=C/C(=O)C[C@@H](O)CC(=O)O | 108% | 85.6% | 91.4% | 105% | 105% | 97.6% | 105% | 99.5% | 101% | 112% | 81.1% | 107% | 110% | 93.1% | 88.4% | 108% | 98.5% | 106% |  | 107%
C#CCOc1cccc(-c2ncnc3cc(NC(=O)CCl)ccc23)c1 | -32.9% (active) | -70.7% (active) | 18% | 7.8% (active) | -93.7% (active) | -15.9% (active) | -86% (active) | -41.7% (active) | -83.7% (active) | 20.2% | -4.29% (active) | 11% | -65.8% (active) | -93.7% (active) | 11.8% | -99.6% (active) | -94.4% (active) | 59.4% | -15.6% (active) | -6.64% (active)
O=C(Nc1ncc(Cc2ccccc2Cl)s1)c1ccc2c(c1)OCCO2 | 10.4% | 6.05% (active) | 3.37% (active) | 36% | 14.7% | 23.4% | -25.1% (active) | 27.9% | 23.6% | 76.3% | 39.8% | 33.8% | 30.2% | 51.9% | 46.2% | 37.3% | 20% | -0.0402% (active) |  | 7.02% (active)
COc1ccc(/C=N/NC(=O)Cn2nnc3ccccc32)cc1 | 104% | 105% | 90.6% | 101% | 102% | 95.9% | 110% | 84.6% | 106% | 102% | 100% | 101% | 86.6% | 77.8% | 111% | 94.6% | 90.4% | 98.4% | 106% | 93%
COC(=O)c1c(C(=O)OC)c2ccc3c4ncccc4ccc3n2c1C(=O)c1ccc(C)cc1 | 91.1% | 95.1% | 95.2% | 98.1% | 98.9% | 86.6% | 83.7% | 84.8% | 88% | 95.1% | 83.2% | 83.2% | 100% | 74.3% | 93.4% | 77.1% | 83.9% | 92.8% | 71.2% | 73.3%
O=C(Oc1ccccc1)c1cc(O)c(O)c(O)c1 | 39.8% | 85.7% | 79.5% | 65.2% | 54.8% | 70.4% | 58.4% | 31.3% | 59.3% | 89.9% | 125% | 52.2% | 66.1% | 53.8% | 81% | 62.6% | 33.6% | 87.3% |  | 62.5%
COC(=O)c1nc(-c2ccc(C)cc2)oc1N1CCOCC1 | 84.8% | 86.8% | 84.6% | 94.9% | 100% | 110% | 103% | 88% | 107% | 104% | 106% | 92.8% | 93.1% | 83.7% | 81.6% | 102% | 90.3% | 77.4% |  | 80.8%
NCCCCCNc1noc(Cc2c[nH]c3cc(Br)ccc23)n1 | 35.7% | 3.86% (active) | 0.268% (active) | 46.2% | 11.7% | 9.96% (active) | 9.74% (active) | 22.6% | 34.9% | 40.2% | 4.12% (active) | 33% | 42.7% | 41.8% | 38.6% | 52.2% | 35.3% | 16.1% |  | 29.3%
O=C1CCC(C(=O)N/N=C/c2ccc([N+](=O)[O-])cc2)N1 (configuration not stated) | 98.9% | 104% | 75.4% | 99.9% | 102% | 95.3% | 104% | 100% | 91.9% | 111% | 102% | 102% | 103% | 83.4% | 93% | 101% | 93% | 106% |  | 102%
CCCNNC(=O)c1ccc(CNC(=O)/C=C/c2ccccc2)cc1 | 50.4% [2.5 µM] | 10.8% [2.5 µM] | 71.7% [2.5 µM] | 54.5% [2.5 µM] | 37.7% [2.5 µM] | 43% [2.5 µM] | 28.8% [2.5 µM] | 7.16% [2.5 µM] (active) | 21.6% [2.5 µM] | 36% [2.5 µM] | 45% [2.5 µM] | 55.2% [2.5 µM] | 52.8% [2.5 µM] | 22.4% [2.5 µM] | -0.401% [2.5 µM] (active) | 10.1% [2.5 µM] | 23.1% [2.5 µM] | -18.4% [2.5 µM] (active) |  | 15.3% [2.5 µM]
Cn1ccnc1C(=O)/C=C/c1ccc(C(=O)Nc2c(F)c(F)c(F)c(F)c2F)cc1 | -15.5% (active) | 1.2% (active) | 7.64% (active) | 5.66% (active) | -48.9% (active) | 7.27% (active) | 53.1% | 29.3% | -83.5% (active) | 82.5% | 96.2% | 25% | 6.49% (active) | -81.7% (active) | 20.4% | -43% (active) | 8.22% (active) | 76.7% | 2.63% (active) | 2.64% (active)

Reference: PubChem BioAssay (NCI)
